Out of some 68,000 compounds screened, about 2,700 (4%) showed an effect of 50% or more. The list comes from a sample in which strong results are over-represented; it also holds similar structures and randomly drawn compounds.
These molecules were tested on Plasmodium berghei (assay: Screen against P. berghei liver stage (PbLuc), transformed with Luciferase, at 2uM). Settings: tested at 2 uM.
Type: functional, HepG2
`NC(=O)N1CCCC(c2nc(-c3cccnn3)no2)C1` (centres undefined) showed an INHIBITION of 19.39%.
Work on `CN(CCCNC(=O)c1ccccc1OCC(N)=O)CC(F)(F)F` yielded an INHIBITION of 51.96%.
`O=C(c1cccc(CO)n1)N1CCCC1c1nc2cc(F)ccc2[nH]1` (centres undefined) gave an INHIBITION of -20.6%.
Molecule `CCc1nc2ccccc2c(=O)n1CC1(O)CCN(C(=O)COC)CC1` has an INHIBITION of 56.99%.
Work on `CC(C)c1nc(C2CCCN(C(=O)Cn3ccccc3=O)C2)no1` (centres undefined) yielded an INHIBITION of 40.88%.
Work on `Cc1csc(NC(=O)c2cnc(C3CCCN3)cn2)n1` (centres undefined) yielded an INHIBITION of 14.47%.
`Cc1[nH]c2ccccc2c1-c1ccnc(N[C@H](CO)CC(C)C)n1` gave an INHIBITION of -48.87%.
For `CC(C)(C)c1n[nH]cc1CNCC1CCN(C2CC2)C1` (centres undefined), the INHIBITION was 10.43%.
For `COCC1CC2(CCN(Cc3cccc(C#N)c3)CC2)CN1C(C)C` (centres undefined), the INHIBITION was -52.61%.
Work on `NS(=O)(=O)CCNC(=O)c1nnn(-c2ccccc2)c1C1CC1` yielded an INHIBITION of 2.39%.
`Cc1nnc(N2CCOC(Cn3cccn3)C2)c(C#N)c1C` (centres undefined) gave an INHIBITION of 8.7%.
In the case of `COc1ccc(NC(=O)C2CC(=O)n3cnnc3S2)cc1` (centres undefined), the INHIBITION is reported as 6.05%.
`Cc1ccc(CN(C(=O)NCC2CCS(=O)(=O)C2)C2CC2)o1` (centres undefined) showed an INHIBITION of 26.39%.
`CNC(=O)[C@H]1C[C@H]2CN(C(=O)Nc3ccc(F)cc3)C[C@@H]1O2` was tested, and the INHIBITION was 56.15%.
Work on `Cc1nn(C)c(C)c1NC(=O)CN1CCCC1c1c(C)nn(C)c1C` (centres undefined) yielded an INHIBITION of 23.42%.
`Cn1cc(C(=O)NC[C@@H]2OC[C@H]3CN(Cc4ccco4)CC[C@H]32)cn1` showed an INHIBITION of -33.95%.
In the case of `COc1ccc(OC)c(C2c3c(n[nH]c3C)N=C3COC(=O)C32)c1` (centres undefined), the INHIBITION is reported as 26.14%.
`COCCNc1nc(C2CCCC2)nc2c1CCNCC2` showed an INHIBITION of 34.98%.
Work on `CNC(=O)CS(=O)(=O)Cc1ccc(OC)c(F)c1` yielded an INHIBITION of 69.67%.
`Cc1nc(C)n(CC2CCCN(Cc3cccc(F)c3F)C2)n1` (centres undefined) was tested, and the INHIBITION was 2.18%.
`CC(C)c1nc(C2CCCN(C(=O)CCn3cncn3)C2)no1` (centres undefined) showed an INHIBITION of 64.16%.
`COc1cccc(CN2CCC3(CCN(c4ncc(C)cn4)CC3)C2)c1` showed an INHIBITION of 13.26%.
`CCc1nc(CN2CCN(C(=O)CCc3ccccc3)CC2)cs1` showed an INHIBITION of 36.32%.
`Cc1nn(C)c(C)c1C1SCC(=O)Nc2c1c(O)nn2C(C)C` (centres undefined) was tested, and the INHIBITION was 4.89%.
Work on `COc1cccc(OCCCc2cncc(C(N)=O)c2)c1` yielded an INHIBITION of 61.08%.
In the case of `Cc1c(CCC(=O)N2CCCC2c2ccnc(N(C)C)c2)cnn1C` (centres undefined), the INHIBITION is reported as 24.13%.
For `CCn1nc(C)c(NC(=O)CN2CC[C@@H](F)C2)c1C`, the INHIBITION was -28.65%.
`Fc1ccccc1CN1CCCN(c2ccc3cc[nH]c3n2)CC1` was tested, and the INHIBITION was -1.87%.
`CC(Cn1cccn1)NCc1nc(-c2cccnc2)no1` (centres undefined) showed an INHIBITION of -15.36%.

— ChEMBL document CHEMBL4513216, “Probing the Open Global Health Chemical Diversity Library for Multistage-Active Starting Points for Next-Generation Antimalarials” (ACS Infect Dis, 2020)
